Screens as filed in PubChem.
EPAC2 ag = activates human EPAC2 exchange factor | Q8WZA2 | EPAC2 activation, biochemical qHTS; response scale: 100% = 6.5 mM cAMP response | Potency, µM (titrated, usually from 154 µM), hits mostly activators | 360,000 compounds, 0.079% hits; note: nearly all actives have a fitted effect of over 50% in size
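Nucleotide exchange monitored as fluorescence drop when BODIPY-GDP leaves Rap1B. Reaction: 100 nM EPAC2, 250 nM RAP1B-BODIPY-GDP, 50 uM GDP, room temperature, kinetic read over 30 min. Activity expressed relative to 6.5 mM cAMP.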
LDHA block = inhibitors of human lactate dehydrogenase A; P00338; purified LDHA, NADH/diaphorase-resazurin fluorescence; hits give low values; activity change, % (values are at about 110 or 230 µM); 480,000 compounds, 0.15% hits; in the data active = activity change below about -30%; inconclusive = mostly about -25% to -30%
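Enzyme activity of human lactate dehydrogenase 5 (2 nM; 0.06 mM NADH, 0.2 mM pyruvate, 5 min, RT) is measured via a resazurin/diaphorase fluorescence readout of residual NADH.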
EPAC1 ag = agonists of human EPAC1; O95398; EPAC1 agonist qHTS, biochemical assay; response scale: 100% = response to 6.5 mM cAMP; Potency, µM (doses to about 154 µM), hits mostly activators; 360,000 compounds, 0.073% hits; AID 720707; note: nearly all actives have a fitted effect of over 60% in size
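EPAC1 100 nM, Rap1B–BODIPY-GDP 250 nM, unlabeled GDP 50 uM; compound titration; 5 min RT; kinetic read ex480/em540 at 5-min intervals ×30 min; data normalized to 6.5 mM cAMP agonist control.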
EPAC1 antag = EPAC1 (human) antagonism. EPAC1 GEF assay, Rap1b-BODIPY-GDP exchange fluorescence. Potency, µM (highest dose often 115 µM), actives largely listed as inhibitors. 360,000 compounds, 0.14% hits; note: nearly all actives have a fitted effect of over 50% in size
USP1-UAF1 inh = USP1/UAF1 (human) deubiquitinase inhibition; 390,000 compounds, 0.23% hits; recombinant USP1/UAF1, Ub-Rhodamine cleavage fluorescence; O94782; Potency, µM (doses to about 57.1 µM), hits mostly inhibitors; note: nearly all actives have a fitted effect of over 60% in size
Target sequence (O94782 whole entry, looked up): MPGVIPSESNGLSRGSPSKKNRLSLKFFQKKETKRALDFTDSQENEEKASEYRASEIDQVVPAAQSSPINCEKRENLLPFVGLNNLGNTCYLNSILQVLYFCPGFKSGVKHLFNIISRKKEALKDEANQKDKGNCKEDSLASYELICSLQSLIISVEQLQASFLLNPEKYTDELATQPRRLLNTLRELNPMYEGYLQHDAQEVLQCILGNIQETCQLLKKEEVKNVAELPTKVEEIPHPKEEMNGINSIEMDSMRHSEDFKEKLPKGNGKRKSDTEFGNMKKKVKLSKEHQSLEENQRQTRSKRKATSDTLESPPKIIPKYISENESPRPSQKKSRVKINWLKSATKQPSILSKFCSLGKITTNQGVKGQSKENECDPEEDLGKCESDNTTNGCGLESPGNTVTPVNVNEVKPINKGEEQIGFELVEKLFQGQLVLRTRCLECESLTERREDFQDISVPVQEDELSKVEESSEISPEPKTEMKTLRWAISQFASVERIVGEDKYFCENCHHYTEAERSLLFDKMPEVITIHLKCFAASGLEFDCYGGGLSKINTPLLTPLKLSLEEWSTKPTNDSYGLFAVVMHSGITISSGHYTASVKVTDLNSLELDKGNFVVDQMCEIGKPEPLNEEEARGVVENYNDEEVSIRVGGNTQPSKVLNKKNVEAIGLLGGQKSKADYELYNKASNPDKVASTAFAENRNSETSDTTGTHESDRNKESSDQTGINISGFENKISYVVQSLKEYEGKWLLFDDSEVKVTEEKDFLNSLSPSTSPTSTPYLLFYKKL
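1 nM enzyme complex + cpd, 15 min RT; start with Ub-Rho 150nM final; kinetic fluorescence ex 480/em 540, 6 reads q60 s. Buffer 50mM HEPES pH 7.8, 0.5mM EDTA, 0.1 mg/ml BSA, 1mM TCEP, 0.01% Tween-20.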
EPAC2 antag = antagonists of human EPAC2; AID 720708; 360,000 compounds, 0.18% hits; Potency, µM (titrated, usually from 114 µM), usual class: inhibitors; Q8WZA2; EPAC2 GEF exchange of Rap1B-BODIPY-GDP, fluorescence; note: nearly all actives have a fitted effect of over 45% in size
A number is an active result; i = inactive; ? = inconclusive; nt = no result given. Only some compounds are listed: those with a hit (about 0.56% of all), similar ones and a draw of the others. Unless noted, calls come from the whole dose curve; as a rule, active = well fitted curve in the direction sought with a large enough effect; inconclusive = small, poorly fitted or top-dose-only effect, or another doubt; inactive = no such curve, though single readings can be large; an effect the other way counts as inactive or inconclusive.

SMILES | EPAC2 ag | LDHA block | EPAC1 ag | EPAC1 antag | USP1-UAF1 inh | EPAC2 antag
CCN1CCc2c(sc(NC(=O)c3ccc(S(=O)(=O)N4CCCCCC4)cc3)c2C(=O)NC)C1 | i | i | 112µM | i | i | i
Cc1[nH]c(=O)nc(NN=Cc2ccc(Cl)cc2)c1C(=O)Nc1ccc(Cl)cc1 | 32µM | i | i | i | i | i
COc1ccc(NC(=O)c2cc(S(=O)(=O)N3CCCC(C)C3)cn2C)c(OC)c1 (stereo unspecified) | nt | i | nt | nt | ? | nt
OC(CNCC(c1ccco1)N1CCCCC1)c1ccccc1 (stereo unspecified) | i | -31 | i | i | i | i
CCCN1C=C(OC(=O)c2ccccc2OC)c2ccccc2S1(=O)=O | nt | i | nt | nt | nt | nt
O=c1cc(Nc2cccc(Br)c2)[nH]c(=O)[nH]1 | i | i | i | i | i | i
Cc1nn(-c2nc3c(c(=O)n(CC(N)=O)c(=O)n3C)n2Cc2ccccc2)c(C)c1C | nt | -33 | nt | nt | nt | nt
Cn1cc(C(c2ccccc2OCC(=O)O)c2cn(C)c3ccccc23)c2ccccc21 | i | i | i | i | i | i
Cc1cc(C)c2nc(-c3ccccn3)cc(C(=O)O)c2c1 | nt | i | nt | nt | nt | nt
O=c1[nH]c(Nc2ccccc2)cc2ccccc12 | i | i | i | 50.1µM | 2.51µM | ?
CCN1CCN(c2ccc(S(=O)(=O)N(CC)CC)cc2NC(=O)Cc2ccccc2C)CC1 | nt | i | nt | nt | nt | nt
Cc1ccc(C)c(N(C)C(=O)CCNC(=O)Cn2cnc3ccccc3c2=O)c1 | nt | i | nt | nt | ? | nt
Oc1c(C=Nc2ccccc2)sc2ccccc12 | i | i | i | i | i | i
O=C(C=Cc1ccccc1)CC(c1ccccc1)N1CCOCC1 (stereo unspecified) | i | i | i | ? | i | i
CCc1nc2ccccc2c(=O)n1NC(=O)c1c(O)c2ccccc2n(CC)c1=O | i | -40 | i | i | i | i
CCN(CC1COc2ccccc2O1)C(=O)CN1C(=O)NC(C)(c2ccc(C)cc2)C1=O (stereo unspecified) | i | i | 56µM | i | i | i
CCOc1ccc(N=C2NC(=O)S/C2=C\c2ccc(N(C)C)cc2)cc1 | ? | i | i | i | 28µM | i
COC(=O)c1ccc(-n2c(C)cc(C(=O)CCl)c2C)cc1 | i | i | i | i | i | 35µM
COc1cc(/C=C2/SC(=S)N(CC(=O)O)C2=O)ccc1OC(=O)c1cccs1 | i | i | i | 79µM | i | ?
COC(=O)/N=C(/Cc1ccc(OC)cc1)c1ccc(OC)cc1 | i | i | i | i | i | 56µM
O=C(NN1CCOCC1)c1ccn(COc2ccc(Br)cc2)n1 | nt | -32.9 | nt | nt | nt | nt
O=C1/C(=C/c2ccccn2)SC(=S)N1NS(=O)(=O)c1ccccc1 | i | i | i | i | i | i
O=C(NNc1cc(N2CCOCC2)nc(N2CCOCC2)n1)c1ccc([N+](=O)[O-])cc1 | i | i | i | ? | 32µM | ?
O[C@@H]1CN(Cc2cccs2)[C@@H](c2ccc(Cl)cc2)C[C@H]1n1cc(-c2ccc(F)cc2)nn1 | i | -30.0 | i | i | i | i
Cc1ccc(NC(=O)CSCC(=O)N(C)CCOc2ccc(Cl)cc2)cc1 | i | i | i | i | i | i
SMILES | EPAC2 ag | LDHA block | EPAC1 ag | EPAC1 antag | USP1-UAF1 inh | EPAC2 antag
COc1cc(/C=C2/SC(=S)N(C)C2=O)ccc1OC(=O)c1ccco1 | i | i | i | i | i | i
Cc1ccc(C)n1-c1cc([N+](=O)[O-])ccc1-n1ccnc1 | i | i | i | i | i | i
Cc1cc(C)cc(C(=O)NCCc2sc(-c3ccc(F)cc3)nc2C)c1 | nt | i | nt | nt | i | nt
CCCC[C@@H]1C[C@H]1[C@@H](NC(=O)c1cccs1)c1ccc(Cl)cc1 | i | i | i | i | i | ?
CCc1ccc(C2NC(=O)NC(CN(CC)Cc3ccccc3)=C2C(=O)OC)cc1 (stereo unspecified) | nt | i | nt | nt | nt | nt
COc1ccc2c(C)cc(SCC(=O)N3CCCCCC3)nc2c1 | nt | i | nt | nt | nt | nt
O=C(c1ccco1)[C@@H]1[C@@H]2C(=O)N(c3ccccc3)C(=O)[C@@H]2C2c3ccccc3C=CN21 (stereo partly specified) | i | i | i | i | 10µM | i
O=C(CSc1nc(O)cc(=O)n1-c1ccccc1)Nc1ccc2c3c(cccc13)CC2 | i | i | i | 79µM | i | i
COc1ccccc1NC(=O)c1ncoc1-c1ccc(C)o1 | nt | i | nt | nt | nt | nt
